# Reference: PubChem BioAssay (NCATS)
# Results filed as inconclusive are left out. Where a call stands in place of a potency, no number is given. The source made the active and inactive calls. Unless noted, calls come from the whole dose curve; as a rule, active = well fitted curve in the direction sought with a large enough effect; inconclusive = small, poorly fitted or top-dose-only effect, or another doubt; inactive = no such curve, though single readings can be large; an effect the other way counts as inactive or inconclusive.
# Key:
# [1] = AP1 Signaling Pathway (AID 357; active = well fitted curve in either direction with a large enough effect, not every such curve was filed as active;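 note: ME-180 reporter cells stimulated with EGF at its EC50 level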)
# Procedure, shortened: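 First, ME-180 AP-1-bla cells were cultured overnight at 37 °C in low-serum Opti-MEM. Next, titrated compounds with EC50 EGF were incubated 5 hours. Finally, CCF4 was added for 2.5 hours and the 460/530 nm ratio recorded.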
# [2] = molecular target: Cytochrome P450 1A2 (Homo sapiens) (UniProt P05177); assay: p450-cyp1a2 (AID 410; calls by dose curve; note: potency is the fitted concentration of half-maximal effect)
# Procedure, shortened: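 20nM CYP1A2, 100uM Luciferin-ME (=Km), 100mM KPO4; cpd 10 min RT; +NADPH regen, 60 min RT; stop/detect 20 min; luminescence. Normalized to furafylline 57 uM = full inhibition.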
# [3] = NFAT Signaling Pathway (AID 444; active = well fitted curve in either direction with a large enough effect, not every such curve was filed as active;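 note: carbachol stimulus at about its EC50 of 1 µM final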); conditions: Jurkat NFAT-bla M1, carbachol, beta-lactamase ratio, 5 h; at 17.2 µM (top of the series)
# Procedure, shortened: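 Read-out: CCF4 FRET ratio (460 nm/530 nm) after 1 h RT dye loading, used for %activity and AC50 from titration series. Cells: Jurkat NFAT-β-lactamase/M1 line, treated with compound plus 1 uM carbachol for 5 h, 37 °C.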
# [4] = Stat Signaling Pathway (AID 446; active = well fitted curve in either direction with a large enough effect, not every such curve was filed as active;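 note: ME-180 cervical cancer cells given 40 pM IL-6 alongside compound; SIE-controlled beta-lactamase reporter measured as 460/530 nm FRET emission ratio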)
# Procedure, shortened: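 Normalization used AC90 stimulation (300 pM IL-6) and AC90 inhibition (125 nM pan-JAK inhibitor at 40 pM IL-6). The underlying signal is SIE-driven beta-lactamase in ME-180 cells after 5 h IL-6 exposure with compound.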
# [5] = molecular target: Glucocorticoid receptor (Homo sapiens) (UniProt P04150); assay: GR-GFP Redistribution (AID 450;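 active = compounds whose dose series gives a full or clear partial fitted curve of increased nuclear translocation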; note: potency is the fitted concentration of half-maximal effect); conditions: U2OS GR-GFP nuclear translocation, laser cytometry, 2 h
# [6] = molecular target: Glucocorticoid receptor (Homo sapiens) (UniProt P04150); assay: GR-EFC Redistribution (AID 451; calls by dose curve; note: potency is the fitted concentration of half-maximal effect); conditions: CHO-K1 GR-EFC translocation, beta-gal luminescence, 2 h
# Procedure, shortened: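 Translocation of GR-ED fusion to nuclear EA restores b-gal, read by luminescence after 1 h room-temperature detection. Engineered CHO-K1 biosensor cells, 1,000/well, exposed 2 h at 37 C to titrations up to 46 uM final.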
# [7] = molecular target: Mitogen-activated protein kinase 10 (Mus musculus) (UniProt Q61831); assay: JNK3 AlphaScreen Assay (AID 530; active = well fitted curve in either direction with a large enough effect, not every such curve was filed as active;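 note: kinase came from lysate of stimulated human HepG2 cells; signal reports phosphorylation of biotinylated GST-cJun 1-79 at Ser73 with 10 µM ATP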)
# Procedure, shortened: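 Kinase buffer: 20 mM Tris-HCl pH 7.6, 10 mM MgCl2, 1 mM DTT, 0.1 mM Na3VO4, 0.01% Tween-20; ATP 10 uM. Substrate biotin-GST-cJun(1-79), enzyme from activated HepG2 lysates. Detection by Ser73 phospho-antibody AlphaScreen.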
# [8] = molecular target: 3',5'-cyclic-AMP phosphodiesterase 4B (Homo sapiens) (UniProt Q07343); assay: qHTS Assay for Inhibitors of PDE-IV (AID 607; active = well fitted activation curve with a large enough effect in the main read-out, with a control signal flat, not every such curve was filed as active)
# Procedure, shortened: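 HEK293 ACTOne cells with CNG channel (1000/well), endogenous PDE4; membrane potential dye, compounds up to 22.9 uM final. Fluorescence Ex 535/Em 590; RO 20-1724 (100 uM final) as reference.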
# [9] = qHTS Assay for Lipid Storage Modulators (AID 1519; calls by dose curve); conditions: Drosophila S3 cells, BODIPY lipid droplet/cell ratio, laser cytometry, cells loaded with oleic acid
# Procedure, shortened: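 Cells seeded at 5,000 per well were treated with compounds over a concentration series and loaded with oleic acid (400 uM, as added). Lipid droplet fluorescence (488 nm excitation, 500-530 nm channel) was read by laser-scanning cytometry and normalized to 20 uM Triacsin C.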
# [10] = molecular target: ATP-dependent 6-phosphofructokinase (Trypanosoma brucei brucei) (UniProt O15648); assay: qHTS Assay to Find Inhibitors of T. brucei phosphofructokinase: hit validation (AID 492961);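 note: luminescence reports ADP formed as PFK phosphorylates fructose-6-phosphate with ATP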
# Procedure, shortened: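 ADP-Glo luminescence read-out of ADP formed by 1.25 nM PFK from 0.1 mM ATP and 0.5 mM F6P (TEA pH 8.0, 45 min, RT). Compounds titrated; activity normalized to no-enzyme and full-enzyme controls.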
# [11] = molecular target: Luciferin 4-monooxygenase (Photinus pyralis) (UniProt P08659); assay: Biochemical firefly luciferase enzyme assay for NPC (AID 624030);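 note: purified P. pyralis luciferase at 10 nM with luciferin and ATP substrate; nearly all actives have a fitted effect of over 70% in size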
# Procedure, shortened: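 Direct inhibition of firefly luciferase enzyme (10 nM final, 50 mM Tris Acetate) assessed by luminescence within 5 minutes. Percent activity scaled between DMSO and PTC124 positive control, with concentration-effect curves classified by fit quality and response.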
# [12] = qHTS profiling for inhibitors of Plasmodium falciparum proliferation (AID 504749); note: nearly all actives have a fitted effect of over 60% in size; conditions: P. falciparum in erythrocytes, SYBR Green DNA, 72 h, at 12.8 µM (top of the series)
# Procedure, shortened: (§1)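 In a 72 h erythrocytic culture (37 C, humidified, 5% CO2) at 2.5% hematocrit and 0.3% starting parasitemia, compounds were tested; SYBR Green I in detergent lysis buffer stained parasite DNA overnight.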
# [13] = test system: C2A; assay: as above; conditions: P. falciparum in erythrocytes, SYBR Green DNA, 72 h; series mostly up to 28.7 µM
# Procedure, shortened: as §1
# [14] = test system: CP192; assay: as above; conditions: P. falciparum in erythrocytes, SYBR Green DNA, 72 h; series mostly up to 28.7 µM
# Procedure, shortened: as §1
# [15] = test system: CP211; assay: as above; conditions: P. falciparum in erythrocytes, SYBR Green DNA, 72 h; series mostly up to 28.7 µM
# Procedure, shortened: as §1
# [16] = test system: CP266; assay: as above; conditions: P. falciparum in erythrocytes, SYBR Green DNA, 72 h; series mostly up to 12.8 µM
# Procedure, shortened: as §1
# [17] = test system: CP315; assay: as above; conditions: P. falciparum in erythrocytes, SYBR Green DNA, 72 h; series mostly up to 28.7 µM
# Procedure, shortened: as §1
# [18] = test system: CP329; assay: as above; conditions: P. falciparum in erythrocytes, SYBR Green DNA, 72 h; series mostly up to 28.7 µM
# Procedure, shortened: as §1
# [19] = test system: FAB9; assay: as above; conditions: P. falciparum in erythrocytes, SYBR Green DNA, 72 h; series mostly up to 28.7 µM
# Procedure, shortened: as §1
# [20] = molecular target: Ubiquitin carboxyl-terminal hydrolase 1 (Homo sapiens) (UniProt O94782); assay: Inhibitors of USP1/UAF1: Pilot qHTS (AID 504865); note: potency is the fitted concentration of half-maximal effect; nearly all actives have a fitted effect of over 35% in size
# Procedure, shortened: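 1nM USP1/UAF1 + cpd, 15 min RT; start w/ Ub-Rho 150nM final; kinetic FL 480/540 nm, 6 reads q60 s. Buffer 50mM HEPES pH 7.8, 0.5mM EDTA, 1mM TCEP, 0.01% Tween-20, 0.1 mg/ml BSA.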
# [21] = measured here: cell count channel max response
# [22] = measured here: lipid channel max response
# Glucocorticoid receptor (Homo sapiens), sequence (P04150 whole entry, looked up, the tested form may be a part): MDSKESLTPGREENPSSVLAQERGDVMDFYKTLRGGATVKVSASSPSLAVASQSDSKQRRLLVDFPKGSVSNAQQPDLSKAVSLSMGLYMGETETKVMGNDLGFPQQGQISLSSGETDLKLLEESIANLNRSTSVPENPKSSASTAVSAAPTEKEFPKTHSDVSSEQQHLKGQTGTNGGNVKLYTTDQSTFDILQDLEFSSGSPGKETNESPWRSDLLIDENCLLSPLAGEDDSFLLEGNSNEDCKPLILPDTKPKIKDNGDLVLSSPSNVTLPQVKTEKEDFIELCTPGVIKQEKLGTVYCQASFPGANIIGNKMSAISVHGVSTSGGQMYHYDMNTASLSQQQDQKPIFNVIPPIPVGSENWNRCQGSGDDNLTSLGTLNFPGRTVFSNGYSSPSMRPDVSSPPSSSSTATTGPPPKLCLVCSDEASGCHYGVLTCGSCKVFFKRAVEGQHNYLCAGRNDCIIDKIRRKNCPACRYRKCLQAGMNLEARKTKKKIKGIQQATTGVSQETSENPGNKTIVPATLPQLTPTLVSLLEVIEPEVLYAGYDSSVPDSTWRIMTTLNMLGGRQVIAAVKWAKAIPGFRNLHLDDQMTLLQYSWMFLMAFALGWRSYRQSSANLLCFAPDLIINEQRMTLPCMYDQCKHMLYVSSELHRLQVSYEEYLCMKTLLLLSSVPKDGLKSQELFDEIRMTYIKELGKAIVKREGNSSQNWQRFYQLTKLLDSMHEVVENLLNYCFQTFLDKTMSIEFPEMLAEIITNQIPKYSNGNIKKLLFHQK
# 3',5'-cyclic-AMP phosphodiesterase 4B (Homo sapiens), sequence (Q07343 whole entry, looked up): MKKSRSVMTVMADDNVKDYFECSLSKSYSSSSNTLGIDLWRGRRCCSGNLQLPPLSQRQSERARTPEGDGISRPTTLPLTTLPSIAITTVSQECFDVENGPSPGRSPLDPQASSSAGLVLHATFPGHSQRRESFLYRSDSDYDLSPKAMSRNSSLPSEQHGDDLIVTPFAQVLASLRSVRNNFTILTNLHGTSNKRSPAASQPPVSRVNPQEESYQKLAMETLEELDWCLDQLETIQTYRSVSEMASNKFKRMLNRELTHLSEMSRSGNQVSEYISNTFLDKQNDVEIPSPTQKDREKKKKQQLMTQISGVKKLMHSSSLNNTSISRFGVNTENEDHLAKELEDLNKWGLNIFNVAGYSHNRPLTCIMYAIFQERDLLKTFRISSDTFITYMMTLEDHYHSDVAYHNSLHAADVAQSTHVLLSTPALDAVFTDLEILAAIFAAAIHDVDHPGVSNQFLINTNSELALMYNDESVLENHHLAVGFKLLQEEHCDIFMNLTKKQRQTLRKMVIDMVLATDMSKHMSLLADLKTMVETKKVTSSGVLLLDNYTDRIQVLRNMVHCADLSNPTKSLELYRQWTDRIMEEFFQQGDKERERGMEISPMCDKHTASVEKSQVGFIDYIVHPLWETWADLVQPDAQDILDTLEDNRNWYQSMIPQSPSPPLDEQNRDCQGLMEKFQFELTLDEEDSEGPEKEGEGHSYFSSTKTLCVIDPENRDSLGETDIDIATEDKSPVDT
# Cytochrome P450 1A2 (Homo sapiens), sequence (P05177 whole entry, looked up): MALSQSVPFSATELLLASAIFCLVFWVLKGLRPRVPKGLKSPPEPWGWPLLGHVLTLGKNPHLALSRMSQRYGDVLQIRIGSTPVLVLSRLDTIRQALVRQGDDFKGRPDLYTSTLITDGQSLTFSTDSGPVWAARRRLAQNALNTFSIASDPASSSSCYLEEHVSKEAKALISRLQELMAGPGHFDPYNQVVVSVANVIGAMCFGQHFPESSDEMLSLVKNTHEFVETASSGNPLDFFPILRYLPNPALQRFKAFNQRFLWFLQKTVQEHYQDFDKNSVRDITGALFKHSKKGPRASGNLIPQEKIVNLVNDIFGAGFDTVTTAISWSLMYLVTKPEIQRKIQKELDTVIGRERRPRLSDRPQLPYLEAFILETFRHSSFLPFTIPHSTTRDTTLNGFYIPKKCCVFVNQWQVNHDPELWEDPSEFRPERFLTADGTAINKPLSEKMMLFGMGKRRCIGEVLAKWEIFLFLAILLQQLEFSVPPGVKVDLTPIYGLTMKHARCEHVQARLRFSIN
# Ubiquitin carboxyl-terminal hydrolase 1 (Homo sapiens), sequence (O94782 whole entry, looked up): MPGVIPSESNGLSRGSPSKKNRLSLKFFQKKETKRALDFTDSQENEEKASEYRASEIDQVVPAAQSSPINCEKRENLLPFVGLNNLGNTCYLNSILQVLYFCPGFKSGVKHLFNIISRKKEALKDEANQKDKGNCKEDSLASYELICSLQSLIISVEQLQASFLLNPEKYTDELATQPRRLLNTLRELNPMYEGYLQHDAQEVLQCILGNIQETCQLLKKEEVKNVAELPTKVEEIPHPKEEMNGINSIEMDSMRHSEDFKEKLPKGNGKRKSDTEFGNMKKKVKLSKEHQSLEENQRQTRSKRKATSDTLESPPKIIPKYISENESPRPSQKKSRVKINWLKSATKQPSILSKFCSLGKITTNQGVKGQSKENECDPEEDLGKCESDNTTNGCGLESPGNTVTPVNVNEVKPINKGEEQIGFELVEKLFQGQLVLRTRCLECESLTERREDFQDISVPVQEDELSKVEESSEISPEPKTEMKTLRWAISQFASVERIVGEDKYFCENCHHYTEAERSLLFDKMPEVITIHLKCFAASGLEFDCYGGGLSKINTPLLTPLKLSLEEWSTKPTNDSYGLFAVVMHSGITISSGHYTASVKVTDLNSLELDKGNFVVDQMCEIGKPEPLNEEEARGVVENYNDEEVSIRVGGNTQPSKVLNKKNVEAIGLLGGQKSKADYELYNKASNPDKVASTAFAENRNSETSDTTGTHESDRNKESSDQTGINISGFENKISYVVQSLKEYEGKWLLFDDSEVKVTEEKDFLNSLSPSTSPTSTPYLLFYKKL
# Luciferin 4-monooxygenase (Photinus pyralis), sequence (P08659 whole entry, looked up): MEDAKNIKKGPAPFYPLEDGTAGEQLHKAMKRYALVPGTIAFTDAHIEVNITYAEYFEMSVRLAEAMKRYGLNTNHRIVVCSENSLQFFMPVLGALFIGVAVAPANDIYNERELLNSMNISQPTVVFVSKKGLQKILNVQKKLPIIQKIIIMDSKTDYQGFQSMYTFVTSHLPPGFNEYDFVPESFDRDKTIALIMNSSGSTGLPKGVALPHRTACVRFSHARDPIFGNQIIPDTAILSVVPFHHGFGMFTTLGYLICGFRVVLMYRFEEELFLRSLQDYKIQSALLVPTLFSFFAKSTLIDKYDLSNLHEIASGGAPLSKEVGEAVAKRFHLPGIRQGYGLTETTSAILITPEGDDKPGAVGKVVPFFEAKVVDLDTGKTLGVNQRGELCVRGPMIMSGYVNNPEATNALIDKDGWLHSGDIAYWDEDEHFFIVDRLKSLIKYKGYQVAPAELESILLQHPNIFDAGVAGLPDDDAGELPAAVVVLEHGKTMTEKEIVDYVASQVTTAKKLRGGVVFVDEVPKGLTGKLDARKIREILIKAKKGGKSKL
# ATP-dependent 6-phosphofructokinase (Trypanosoma brucei brucei), sequence (O15648 whole entry, looked up): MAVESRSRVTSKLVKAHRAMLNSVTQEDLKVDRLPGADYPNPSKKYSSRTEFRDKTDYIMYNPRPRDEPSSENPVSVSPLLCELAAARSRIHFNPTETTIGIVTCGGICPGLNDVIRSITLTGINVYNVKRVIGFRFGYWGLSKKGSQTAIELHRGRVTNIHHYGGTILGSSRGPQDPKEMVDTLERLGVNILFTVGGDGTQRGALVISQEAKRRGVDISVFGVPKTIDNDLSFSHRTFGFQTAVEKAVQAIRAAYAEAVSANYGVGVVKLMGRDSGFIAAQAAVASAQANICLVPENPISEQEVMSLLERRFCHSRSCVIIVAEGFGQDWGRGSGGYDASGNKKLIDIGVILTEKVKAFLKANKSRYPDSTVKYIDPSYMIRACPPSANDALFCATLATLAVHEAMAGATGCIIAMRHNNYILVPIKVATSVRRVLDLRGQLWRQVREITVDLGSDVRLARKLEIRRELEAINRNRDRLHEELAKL
compound,measurement,setting,value
C[C@H]1CN(C2CCC(C#N)(c3ccc(F)cc3)CC2)CC[C@@]1(C(=O)O)c1ccccc1 (some centres not stated),outcome,[1],inactive
same,Potency,[2],inactive
same,"activity change, negative = inhibition",[3],-14% (inactive)
same,outcome,[4],inactive
same,Potency,[5],> 20.6 µM (inactive)
same,Potency,[6],> 20.6 µM (inactive)
same,outcome,[7],inactive
same,Potency,[8],inactive
same,"activity change, negative = inhibition",[9]; at 25.7 µM (top of the series),-3.1% (inactive)
same,max response,[9]; [21],-19.6%
same,max response,[9]; [22],-20.8%
same,Potency,[10],inactive
same,Potency,[11],inactive
same,"activity, negative = inhibition",[12]; parasite line A,1.54% (inactive)
same,"activity, negative = inhibition",[12]; parasite line B,12.6% (inactive)
same,Potency,[13],inactive
same,Potency,[14],inactive
same,Potency,[15],inactive
same,Potency,[16],inactive
same,Potency,[17],inactive
same,Potency,[18],inactive
same,Potency,[19],inactive
CC(C)C[C@H]1C(=O)N2CCC[C@@H]2[C@@]2(O)O[C@](NC(=O)[C@@H]3C=C4c5cccc6[nH]cc(c56)C[C@@H]4N(C)C3)(C(C)C)C(=O)N12,outcome,[1],inactive
same,Potency,[2],12.6 µM (active)
same,"activity change, negative = inhibition",[3],-19.6% (inactive)
same,outcome,[4],inactive
same,Potency,[5],> 20.6 µM (inactive)
same,Potency,[6],> 20.6 µM (inactive)
same,outcome,[7],inactive
same,Potency,[8],inactive
same,"activity change, negative = inhibition",[9]; at 25.7 µM (top of the series),1.16% (inactive)
same,max response,[9]; [21],-5.41%
same,max response,[9]; [22],-4.79%
same,Potency,[20],14.1 µM (active)
CN1CCCC2(CCN(C(=O)c3ccco3)CC2)C1,outcome,[1],inactive
same,outcome,[4],inactive
same,Potency,[6],> 46 µM (inactive)
same,outcome,[7],inactive
same,Potency,[8],inactive
same,"activity change, negative = inhibition",[9]; at 57.5 µM (top of the series),-2.44% (inactive)
same,max response,[9]; [21],-24.9%
same,max response,[9]; [22],-25.6%
